Laboratory results published in PubChem BioAssay (Tox21).
Results filed as inconclusive are left out. Unmarked numbers belong to inactive results. The source made the active and inactive calls. Calls follow the shape of the full dose curve.

The compounds below were run against 5-hydroxytryptamine receptor 2A (Homo sapiens) (UniProt P28223) (assay: 5-hydroxytryptamine receptor 2A (HTR2A) small molecule agonists, cell-based qHTS assay (AID 1963587; also: nearly all actives have a fitted effect of over 30% in size)). Settings: HTR2A-CHO cells, calcium flux fluorescence, agonist mode; series mostly up to 76.8 µM; activation: at the top concentration.
Source text: National Center for Advancing Translational Sciences [NCATS]
Division of Preclinical Innovation [DPI]
U.S. Environmental Protection Agency [EPA]
National Institutes of Environmental Health Sciences [NIEHS]
National Toxicology Program [NTP]
U.S. Food and Drug Administration [FDA]
The HTR2A receptor is a subtype of the 5-HT2 receptor that belongs to the serotonin receptor family and is a G protein-coupled receptor (GPCR). The HTR2A-CHO cell line stably expressing human 5-hydroxytryptamine receptor 2A (HTR2A) can be used for screening agonists of interactions between 5-HT2 and its ligands. The HTR2A-CHO calcium flux assay is a homogeneous fluorescence-based assay for detecting the intracellular calcium level using FDSS kinetic plate reader system.
HTR2A-CHO cells were dispensed at 2000 cells/3uL/well in 1536-well black-clear bottom plates using a Multidrop Dispenser. After the assay plates were incubated at a 37 C/5% CO2 incubator for 18 h, 3 uL of Dye Loading Buffer was transferred to the assay plate by a Flying Reagent Dispenser. The assay plates were incubated at 37 C for 1h. For agonist mode, 23 nL of compounds dissolved in DMSO, positive controls or DMSO only was transferred to the assay plate by a pin tool. The fluorescence intensity in the plates was measured using FDSS 7000EX kinetic plate reader for 2 min at 1 sec intervals.
% is scaled to controls: 0 for no effect and ±100 for the full control effect; potency is read from the fitted curve at half-maximal effect.

5-hydroxytryptamine receptor 2A (Homo sapiens), sequence (P28223 whole entry, looked up): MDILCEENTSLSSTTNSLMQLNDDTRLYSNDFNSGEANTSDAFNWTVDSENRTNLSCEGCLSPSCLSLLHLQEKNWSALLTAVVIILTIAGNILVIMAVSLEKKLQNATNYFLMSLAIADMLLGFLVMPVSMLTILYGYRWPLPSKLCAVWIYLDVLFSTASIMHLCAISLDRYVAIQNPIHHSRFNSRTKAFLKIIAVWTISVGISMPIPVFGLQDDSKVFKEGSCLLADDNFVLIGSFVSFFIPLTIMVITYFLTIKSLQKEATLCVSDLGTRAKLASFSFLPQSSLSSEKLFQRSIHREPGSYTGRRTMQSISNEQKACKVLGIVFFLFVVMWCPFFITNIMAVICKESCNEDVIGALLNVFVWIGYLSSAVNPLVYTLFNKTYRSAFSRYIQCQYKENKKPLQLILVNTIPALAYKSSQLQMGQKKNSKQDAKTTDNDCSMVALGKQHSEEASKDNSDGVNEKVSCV

| SMILES | activation | Potency |
| --- | --- | --- |
| N#Cc1c(F)cccc1F | 4.15% |  |
| CCCCCN(CCCOC)C(=O)C(CCC(=O)O)NC(=O)c1ccc(Cl)c(Cl)c1 (stereo not given) | -3.51% [at 35.6 µM] |  |
| CC(CC(C#N)(c1ccccc1)C(C)C)N(C)C (stereo not given) | -8.92% [at 35.6 µM] |  |
| CCCN(CCC)CCc1cccc2c1CC(=O)N2 |  | 16.9 µM (active) |
| Nc1cc([N+](=O)[O-])cc(Cl)c1O | -0.91% |  |
| CCO[Si](CCCCl)(OCC)OCC | 1.08% |  |
| CCCCCN=C(N)N/N=C/c1c[nH]c2ccc(OC)cc12 |  | 0.0107 µM (active) |
| C=C(C)C1CC=C(C)C(O)C1 (stereo not given) | -1.23% |  |
| CCCCCN(CCCCC)C(=O)C(CCC(=O)O)NC(=O)c1ccc(Cl)c(Cl)c1 (stereo not given) | 34.6% [at 35.6 µM] |  |
| CN1CN(C)CN(C)C1 | -0.996% |  |
| NS(=O)(=O)c1cc(-c2nn[nH]n2)c(NCc2cccs2)cc1Cl | -8.89% [at 35.6 µM] |  |
| CC(COc1ccccc1)NC(C)C(O)c1ccc(O)cc1 (stereo not given) | -10.1% [at 35.6 µM] |  |
| CCC(C=O)CC | 1.47% |  |
| COCCOCCOCCOC | 0.942% |  |
| CC(=O)C1CCCCC1=O (stereo not given) | 0.875% |  |
| NNc1nnc(NN)c2ccccc12 | 5.72% [at 35.6 µM] |  |
| CCCCCCCCCCCC[N+](C)(C)CCCCCCCCCCCC | 3.13% |  |
| CCCCCCCCCCCC(=O)N(CC)CC | 1.2% |  |
| C/C=C/C=C/CCCCCCCO | 0.278% |  |
| COc1ccc(-c2cc(C(F)F)nn2-c2ccc(S(N)(=O)=O)cc2)cc1F | -2.86% [at 35.6 µM] |  |

| SMILES | activation | Potency |
| --- | --- | --- |
| O=C(c1ccc(F)cc1)C1CCN(CCn2c(=O)[nH]c3ccccc3c2=O)CC1 | -0.96% [at 35.6 µM] |  |
| Cc1cc(C)n(CO)n1 | 3.3% |  |
| C=C(C)CCCC(C)CCO (stereo not given) | -2.38% |  |
| CCC=CC#N | -1.43% |  |
| Cc1nc(C2CCCCC2)c(-c2ccc(S(N)(=O)=O)c(F)c2)o1 | -8.88% [at 35.6 µM] |  |
| CCCC(=O)OCOC(=O)C1=C(C)NC(C)=C(C(=O)OC)C1c1cccc(Cl)c1Cl (stereo not given) | 0.182% [at 35.6 µM] |  |
| O=C(c1ccco1)N1CCNCC1 | -2.54% [at 35.6 µM] |  |
| NC(=O)N(O)[C@@H]1C=C[C@H](Oc2cccc(Oc3ccc(F)cc3)c2)C1 | 2.62% |  |
| CC(C)(C)NCC(O)COc1ccc(NC(=O)NC2CCCCC2)cc1 (stereo not given) | 2.76% [at 35.6 µM] |  |
| CC(=O)Nc1cccc(C)c1 | -1.4% |  |
| CN(C)CCc1c[nH]c2ccc(C[C@H]3COC(=O)N3)cc12 |  | 8.49 µM (active) |
| CN(C)CCN1CCN(c2cccc(Cl)c2)C1=O | -4.26% [at 35.6 µM] |  |
| Cc1scc2c1N(C(=O)CN1CCN(C)CC1)c1ccccc1NC2=O | -0.208% [at 35.6 µM] |  |
| CC(=O)C1C(=O)C=C(C)OC1=O (stereo not given) | 4.18% |  |
| CCOC(=O)c1ccc(I)cc1 | 5.23% |  |
| COc1cc2c(cc1OC)CN(C(=O)[C@H](C)N[C@@H](CCc1ccccc1)C(=O)O)[C@H](C(=O)O)C2 | 0.418% [at 35.6 µM] |  |
| O=C(Nc1ccccc1)Nc1ccccc1 | -3.46% |  |
| FC1(F)C(F)(F)C(F)(F)C2(F)C(F)(C1(F)F)C(F)(F)C(F)(F)C1(F)C(F)(F)C(F)(F)C(F)(F)C(F)(F)C12F (stereo not given) | -2.09% |  |
| CN1CCCC(n2nc(Cc3ccc(Cl)cc3)c3ccccc3c2=O)CC1 (stereo not given) | -7.08% [at 35.6 µM] |  |
| CC(=O)Oc1cc2c(s1)CCN(C(C(=O)C1CC1)c1ccccc1F)C2 (stereo not given) | -5.42% [at 35.6 µM] |  |
